Compounds with a hit are over-represented: about 3.2% of the library has one in this group of screens.
CRFBP-R2 block: antagonists of CRF-binding protein/CRF-R2 receptor complex. HEK293 CRF-R2/CRF-BP, CRF-induced calcium fluorescence. AID 588475. inhibition, % at 11.8 µM. hit rate 0.59% among 350,000;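 active = inhibition of the ligand-induced calcium signal above about 50% at the single tested concentration, limit read from the data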
FAS-TE inh: FAS thioesterase (human) inhibition; recombinant FAS-TE, OMFH fluorogenic substrate, fluorescence endpoint; AID 602261; hit rate 0.67% among 360,000; inhibition, % at 15 µM; P49327;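 active = compounds whose normalised, plate-corrected inhibition of enzyme fluorescence in the single-dose primary screen is 50% or more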
CRFBP-R2 agonist: agonists of human CRF-binding protein/CRF-R2 receptor complex | HEK293 CRF-R2/CRF-BP, calcium dye fluorescence (FLIPR); percent of saturating CRF peptide response | activation, % at 13.2 µM | hit rate 0.46% among 350,000 | AID 588473;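 active = activation of at least 50%, plus an integration ratio under a set limit after plate pattern correction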
PfGluPho inh: PfG6PD (Plasmodium falciparum) enzyme inhibition | inhibition, % at 20 µM | hit rate 0.78% among 350,000 | AID 504690 | PfGluPho enzyme, NADPH resazurin-diaphorase fluorescence;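 active = inhibition reaching at least a set limit at 20 µM in the primary screen, cut at about 59% in these data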
Cardio protect: protects H9c2 cardiomyocytes from peroxide injury; AID 588492; hit rate 0.63% among 360,000; protection from H2O2 cell death, % at 20 µM; H2O2 injury protection, ATPLite, 2 h;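 active = compounds giving at least 50% protection of heart cells from peroxide-induced death in the single-dose screen, raw or plate-pattern-corrected value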
aDG glyco up: increases alpha dystroglycan glycosylation | Pro5-aDG cells, alpha-DG glycosylation AlphaScreen (IIH6); 0% Pro5, 100% B10-LARGE cell signal | hit rate 0.22% among 360,000 | activation, % at 10 µM | AID 624168;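 active = activation of at least 8% versus controls, or a plate z-score of at least 8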;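 note: Pro5 are CHO cells carrying HIG-tagged alpha-DG that lacks glycosylation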
PfG6PD confirm: confirmation of Plasmodium falciparum G6PD inhibitors. shares compounds with PfGluPho inh. AID 504753. inhibition, % at 20 µM. hit rate 34% among 2,400. recombinant PfGluPho, NADPH-diaphorase-resazurin fluorescence;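 active = inhibition of at least 50% at 20 µM in any single replicate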
Diaph ctr 10uM: inhibits diaphorase or oxidizes, flagging false PfG6PD hits; shares compounds with PfGluPho inh; diaphorase-coupled resazurin reduction, fluorescence, NADPH 10 uM; inhibition, % at 20 µM; hit rate 39% among 820; AID 504862;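 active = average inhibition reaching 50% or more with the compound at 20 µM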;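 note: resorufin red fluorescence formed as diaphorase reduces resazurin using NADPH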
Diaphorase 30uM: counter-screen for P. falciparum G6PD inhibitors: diaphorase inhibitors, oxidizers; shares compounds with PfGluPho inh; Diaphorase/resazurin coupled assay, resorufin fluorescence, 30 uM NADPH; inhibition, % at 20 µM; hit rate 29% among 820; AID 504863;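 active = inhibition averaging 50% or more, tested at 20 µM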
A number is an active result; 0 = inactive; - = not tested or not shown.

SMILES | CRFBP-R2 block | FAS-TE inh | CRFBP-R2 agonist | PfGluPho inh | Cardio protect | aDG glyco up | PfG6PD confirm | others
C#CCOCCOCCOCCNc1nc(N2CCOCC2)nc(N2CCN(C(=O)CCCCCCCCCCNC(=O)[C@H](CO)n3cc(CCCCCN)nn3)CC2)n1 | 0 | 0 | 0 | 0 | 0 | 0 | -
Oc1ccc(N2CCN(CC(O)c3ccccc3)CC2)cc1 (stereo unspecified) | 0 | 0 | 0 | 80 | 0 | 0 | 0
CCN(Cc1ccccc1)C(=O)CN1C(=O)COc2ccc(S(=O)(=O)N3CCCCCC3)cc21 | 0 | 0 | 0 | 0 | 0 | 0 | -
CN(C(=O)COC(=O)CSc1ccc(C(N)=O)cc1[N+](=O)[O-])C1CCCCC1 | 0 | 0 | 0 | 0 | 0 | 0 | -
CC(C)(C)c1nnc(NS(=O)(=O)c2cc(Cl)ccc2Cl)s1 | 0 | 0 | 0 | 0 | 0 | 0 | -
Cc1ccc(C(=O)/C=C/C(=O)c2ccc(C)cc2)cc1 | 0 | 0 | 0 | 76 | 0 | 0 | 51 | Diaph ctr 10uM=0;Diaphorase 30uM=0
CC(=O)C(Sc1nn(C)c(=S)s1)C(=O)Nc1ccccc1 (stereo unspecified) | 0 | 0 | 0 | 61.0 | 0 | 0 | 0
Cc1ccc(-n2c(N)c(C(=O)N3CCN(C)CC3)sc2=S)cc1 | 0 | 0 | 0 | 78.8 | 0 | 0 | 70.1 | Diaph ctr 10uM=0;Diaphorase 30uM=0
c1nc(SSc2ncnc3nc[nH]c23)c2[nH]cnc2n1 | 0 | 0 | 0 | 118.2 | 0 | 0 | 107.6 | Diaph ctr 10uM=0;Diaphorase 30uM=0
N#Cc1cc(-c2ccccc2)nn1-c1ccccc1 | 0 | 0 | 0 | 80.4 | 0 | 0 | 0
Cc1ccnc(N/C=C(\C#N)c2nc(-c3cccc(Br)c3)cs2)c1 | 0 | 0 | 236.8 | 0 | 0 | 0 | -
N#Cc1c(N)n(Cc2ccccc2)c(=O)c2cc([N+](=O)[O-])ccc12 | 0 | 0 | 0 | 0 | 0 | 0 | -
CCOC(=O)c1cncc(C#CCO)c1 | 0 | 0 | 0 | 0 | 0 | 0 | -
CCCSc1ccc([C@H]2N[C@@](Cc3ccccc3)(C(=O)OC)[C@H]3C(=O)N(CC)C(=O)[C@@H]23)cc1 | 0 | 0 | 0 | 0 | 0 | 0 | -
O=C(NC1CC1)c1cc(=S)[nH]c2ccccc12 | 0 | 0 | 0 | 60 | 0 | 0 | 0
O=C1CSC(c2cccc(F)c2)N1c1ccccc1 (stereo unspecified) | 0 | 0 | 0 | 0 | 0 | 0 | -
CCCCCCSc1ccc([C@H]2N[C@@](Cc3ccccc3)(C(=O)OC)[C@H]3C(=O)N(CC)C(=O)[C@@H]23)cc1 | 0 | 0 | 0 | 0 | 0 | 0 | -
COCC(=O)Nc1cc([N+](=O)[O-])ccc1OC | 0 | 0 | 0 | 0 | 0 | 0 | -
C#CCOCCOCCOCCNc1nc(N2CCN(C(=O)CCCCCCCCCCNC(=O)[C@H](CCC(=O)O)n3cc(CCCCCN)nn3)CC2)nc(N2CCN(C(=O)CCCCCCCCCCNC(=O)[C@@H]([C@H](C)O)n3cc(C)nn3)CC2)n1 | 0 | 0 | 0 | 0 | 0 | 0 | -
CC[C@H](C)[C@H](NC(N)=O)C(=O)Nc1ccccc1F | 0 | 0 | 0 | 0 | 0 | 0 | -
O=C(Nc1n[nH]c(=S)s1)c1ccco1 | 0 | 0 | 0 | 60 | 0 | 0 | 0
Cc1ccc2nc(SCC(=O)NC3CCCc4ccccc43)[nH]c2c1 (stereo unspecified) | 0 | 0 | 0 | 75.3 | 0 | 0 | 58.7 | Diaph ctr 10uM=64.3;Diaphorase 30uM=0
CN(C)c1ccc(/C=C/c2ccc3c4ccccc4ccc3[n+]2-c2ccccc2)cc1 | 0 | 0 | 0 | 66 | 0 | 0 | 68 | Diaph ctr 10uM=0;Diaphorase 30uM=0
Cc1c(NC(=O)OCCNC(=O)COc2c(Cl)cccc2Cl)sc(=S)n1C | 0 | 0 | 0 | 0 | 0 | 0 | -
S=c1[nH]nc(Cc2ccccc2)n1-c1cccc2ccccc12 | 0 | 0 | 0 | 0 | 0 | 0 | -
SMILES | CRFBP-R2 block | FAS-TE inh | CRFBP-R2 agonist | PfGluPho inh | Cardio protect | aDG glyco up | PfG6PD confirm | others
Cc1ccc(S(=O)(=O)N(C)CC(=O)O/N=C(\N)c2cccc(Br)c2)cc1 | 0 | 0 | 0 | 0 | 0 | 0 | -
COc1cc([N+](=O)[O-])ccc1-c1ccc(/C=C2\C(=O)ON=C2c2ccccc2)o1 | 0 | 0 | 0 | 73.5 | 0 | 0 | 0
Cc1cc(C=C2C(=O)c3ccccc3C2=O)c(C)n1-c1cccc(C(=O)O)c1 | 0 | 0 | 0 | 60.6 | 0 | 0 | 0
C=CS(=O)(=O)c1c2cc(OC)ccc2nc2ccc(OC)cc12 | 0 | 0 | 0 | 69 | 0 | 0 | 0
O=C(COc1ccccc1F)Nc1ccc(S(=O)(=O)N2CCCC2)cc1 | 0 | 0 | 0 | 0 | 0 | 0 | -
CC1CCc2[nH]c3ccc(C(=O)N(C)CC(=O)Nc4ccccc4Br)cc3c2C1 (stereo unspecified) | 0 | 0 | 0 | 89.9 | 0 | 0 | 0
Cc1ccc(/C=C/C(=O)NC2CCCCCCC2)o1 | 0 | 0 | 0 | 80.7 | 0 | 0 | 51.8 | Diaph ctr 10uM=0;Diaphorase 30uM=0
CCN(CC(=O)Nc1ccc(OC)cc1)C(=O)C1CCN(C(=O)c2ccc(Cl)cc2)CC1 | 0 | 0 | 0 | 0 | 0 | 0 | -
N#C/C(=C(/O)CSc1ncn[nH]1)c1nc2ccccc2[nH]1 | 0 | 0 | 0 | 0 | 0 | 0 | -
CCn1cc(C(=O)NCCc2ccc(C)cc2)c(=O)c2cc(S(=O)(=O)N(C)C)ccc21 | 0 | - | 0 | 0 | - | - | -
COc1ccc(-n2cnc(=S)[nH]c2=S)cc1 | 0 | 0 | 0 | 75 | 0 | 0 | 0
CC1(C)CC(=O)C(N=Nc2cccc(F)c2C#N)=C(O)C1 | 0 | 0 | 0 | 0 | 0 | 0 | -
N#Cc1c([N+](=O)[O-])cc([N+](=O)[O-])cc1S(=O)(=O)Cc1ccccc1 | 0 | 0 | 0 | 109.4 | 0 | 0 | 100.5 | Diaph ctr 10uM=90.5;Diaphorase 30uM=92.3
Cc1ccc(NC2=C(NC(=O)c3ccccc3)C(=O)c3ccccc3C2=O)cc1Cl | 0 | 0 | 0 | 86 | 0 | 0 | 63 | Diaph ctr 10uM=0;Diaphorase 30uM=0
O=C(/C=C/c1ccco1)Nc1scc(-c2ccccc2)c1C(=O)O | 0 | 0 | 0 | 75 | 0 | 0 | 0
COc1ccc(C(C(=O)NCc2ccc(F)cc2)N(C(=O)c2csnn2)C2CC2)cc1 (stereo unspecified) | 0 | 0 | 0 | 0 | 0 | 0 | -
OC[C@H]1O[C@@H](c2nc(-c3ccccc3Br)no2)[C@H](O)[C@@H](O)[C@H]1O | - | 0 | - | - | 0 | 0 | -
COc1cc2nc(/C=C/c3ccc(N(C)C)cc3)sc2cc1SC | 0 | 0 | 331.7 | 0 | 0 | 0 | -
OCc1ccccc1SSc1ccccc1CO | 0 | 0 | 0 | 67.2 | 0 | 0 | 53.5 | Diaph ctr 10uM=0;Diaphorase 30uM=0
O=C(NCCCO)c1ccc2nc(-c3ccco3)c(-c3ccco3)nc2c1 | 0 | 0 | 0 | 75.3 | 0 | 0 | 0
CC(C)(C)c1ccc(C(=O)N2[C@H](COCc3ccccc3)C=CS2(=O)=O)cc1 | - | 0 | - | - | 0 | 0 | -
CN(C)c1ccc(/C=C/c2ccc3ccccc3[n+]2C)cc1 | 0 | 0 | 0 | 0 | 0 | 0 | -
NC(=S)NNc1ccc(Cl)c(Cl)c1 | 0 | 0 | 0 | 65 | 0 | 0 | 0
c1ccc(OCCSc2nnc3sc4ccccc4n23)cc1 | 0 | 0 | 0 | 105.0 | 0 | 0 | 97.5 | Diaph ctr 10uM=88.2;Diaphorase 30uM=73.8
COc1ccc(-n2c(C)cc(C(=O)CSc3nnc(-c4ccoc4C)n3C)c2C)cc1 | 0 | 0 | 0 | 66.7 | 0 | 0 | 0
